Screening results deposited in PubChem BioAssay by National Center for Advancing Translational Sciences (NCATS).
Sm TGR inh – S. mansoni TGR enzyme inhibition | 360,000 tested, 3% active | AID 485364 | Potency, µM (titrated, usually from 114 µM), for inactives: at the highest dose activity change, negative = inhibition, most hits filed as inhibitors | purified TGR, DTNB reduction, TNB absorbance 405 nm; note: potency is the fitted concentration of half-maximal effect; % is set by controls: 0 for no effect and ±100 for the full control effect; nearly all actives have a fitted effect of over 60% in size
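First, TGR (20 nM dispensed) and NADPH were mixed with compound. Second, a 15 min room-temperature incubation followed. Third, further NADPH and then DTNB were added to start the reaction. Finally, TNB absorbance was monitored kinetically.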
SARS PLpro yeast – blocks SARS-CoV papain-like protease in a yeast assay; S. cerevisiae expressing SARS-CoV PLpro, growth rescue; Potency, µM (top dose mostly 32.9 µM), inactives show at the top dose activity, positive = growth rescue, usual class: activators; 330,000 tested, 0.19% active; calls by dose curve; note: potency is the fitted concentration of half-maximal effect; 0% is about no effect; nearly all actives have a fitted effect of over 55% in size
Pf growth 48h – inhibits P. falciparum growth in the first generation, 48 h. P. falciparum luciferase growth in erythrocytes, 48 h. Potency, µM (doses to about 28.7 µM), inactives show at the top dose activity change, negative = inhibition, hits mostly inhibitors. 310,000 tested, 5.9% active. AID 504832; note: potency is the fitted concentration of half-maximal effect; % is set by controls: 0 for no effect and ±100 for the full control effect
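Luminescence readout; reporter = integrated firefly luciferase in P. falciparum. RBC culture at 2% hematocrit, 0.1% parasitemia final, 37 C/5% CO2; decreased signal taken as growth inhibition.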
Pf growth 96h – inhibits malaria parasite growth, 96 h; AID 504834; Potency, µM (top dose mostly 28.7 µM), without a hit: at the top dose activity change, negative = inhibition, usual class: inhibitors; 320,000 tested, 6.9% active; P. falciparum luciferase reporter growth, 96 h; note: potency is the fitted concentration of half-maximal effect; % is set by controls: 0 for no effect and ±100 for the full control effect
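Delayed-death screen, second-generation endpoint: infected erythrocytes, 2% hematocrit, 0.05% parasitemia final; 96 hours at 37 C, 5% CO2; luciferase detection reagent; luminescence decrease equals reduced growth.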
HCV inh – inhibitors of hepatitis C virus infection | Huh7.5.1 HCVcc-Cre infection, luciferase reporter, 44 h | Potency, µM (doses to about 41.8 µM), inactives show at the highest dose activity change, negative = inhibition, actives largely listed as inhibitors | 340,000 tested, 3.4% active | AID 651820; note: potency is the fitted concentration of half-maximal effect; % is set by controls: 0 for no effect and ±100 for the full control effect
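Infectious HCVcc-Cre (~0.5 moi) was added to cells just after compound, with cells seeded 4 h earlier at 1,000 per well. Luciferase activity after 44 h culture reported infection; substrate was incubated 15 min at room temperature before reading.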
HCMV inh – blocks human cytomegalovirus replication. HFF cells, HCMV-luciferase reporter, 72 h; active compounds read low. activity change, negative = inhibition, % at 57.5 µM. 410,000 tested, 4.5% active. AID 1259415; in the data active = activity change below about -60%; inconclusive = no clear call, values can overlap the other calls; inactive = above about -39%; note: % is set by controls: 0 for no effect and ±100 for the full control effect
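Two compound doses tested in HFFs infected with HCMV-luciferase, MOI 1 PFU/cell, 72 h at 37C. Lysate luminescence read with OneGlo; data normalized against buffer-only and 10uM Salinomycin inhibitor controls.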
* hit, by the source's call; ? = inconclusive; · = not tested or not shown; ! = a repeat was not active; [ ] = remark or other dose. Rows were chosen to be rich in hits. Some 15% of all compounds tested hit in one or more screens of this group. Unless noted, calls come from the whole dose curve; as a rule, active = well fitted curve in the direction sought with a large enough effect; inconclusive = small, poorly fitted or top-dose-only effect, or another doubt; inactive = no such curve, though single readings can be large; an effect the other way counts as inactive or inconclusive.

SMILES | Sm TGR inh | SARS PLpro yeast | Pf growth 48h | Pf growth 96h | HCV inh | HCMV inh
Cc1ccc(CSCCNC(=O)c2ccc(Cl)c(S(=O)(=O)N3CCOCC3)c2)cc1 | -18% | -8% | · | 5.2µM* | 22µM* | -39
CCCCn1c(N)c(N(CC(C)C)C(=O)C2CCCO2)c(=O)[nH]c1=O (stereo unspecified) | -7% | 0% | 0% | 17% | 6%[8.37 µM] | -14
Cc1nnc(SCc2nnc(-c3ccccc3Br)o2)n1-c1ccccc1 | -4% | 1% | 10µM* | ? | 15% | -22
COc1cc(C)ccc1S(=O)(=O)NC(=O)C1(C)CCN1C(=O)C1(c2ccc(Cl)cc2)CCC1 (stereo unspecified) | · | · | · | · | · | 31
CCOc1ccc(NC(=O)Nc2ccon2)cc1 | 5% | -7% | 115% | 19% | 0% | 13
COc1cc(/C=C2/C(=O)ON=C2c2ccccc2)ccc1O | 25µM* | -15% | -1% | 1% | -10% | 2
CCOc1ccc(OCC)c(NC(=O)C2CCCN(S(=O)(=O)c3cc(Br)cc4c3N(C(=O)CC)CC4)C2)c1 (stereo unspecified) | 5% | · | · | · | · | -29
Cc1ccc(S(=O)(=O)N2CCCN(C(C)c3nc4ccccc4c(=O)[nH]3)CC2)cc1 (stereo unspecified) | ? | 4% | ? | 13µM* | -11% | -19
C[C@@H](NC(=O)[C@@H]1CCCN1C(=O)[C@@H]1CCCN1C(=O)c1cccs1)c1ccccc1 | · | · | · | · | · | 5
Cc1c(N=C2NC(=O)/C(=C/c3cccc([N+](=O)[O-])c3)S2)c(=O)n(-c2ccccc2)n1C | -2% | 1% | 25% | 0% | 8% | ·
COCCCNC(=O)c1c(N)n(Cc2ccco2)c2nc3ccccc3nc12 | 4µM* | -1% | ? | ? | -16% | 19
CCC(c1nnnn1-c1c(C)cccc1C)N1CCN(CCN2CCOCC2)CC1 (stereo unspecified) | · | · | · | · | · | 12
CC(C)c1cc(C(=O)N2CCN(C(c3ccccc3)c3ccccc3)CC2)no1 | -17% | -48% | 9.3µM* | · | ? | -8
CCC(C(=O)NC(C)(C)C)n1c(-c2ccc3c(c2)OCO3)nc2ccccc21 (stereo unspecified) | · | · | · | · | · | 50
COc1ccc(OC)c(C(=O)CSc2nnc(Cc3cccs3)n2CCc2ccccc2)c1 | -26% | 2% | 12µM* | 13µM* | ? | 12
CN(C)c1ccc(CNC(=O)C2COc3ccccc3C2)cc1 (stereo unspecified) | 4% | · | · | · | · | 25
CCCCN(C)CCCNC(=O)C1CCN(S(=O)(=O)CCC)CC1 | 11% | · | · | · | · | -7
CC(C)(C)c1ccc(C(=O)O/N=C(\N)c2ccccn2)cc1 | -5% | -11% | ? | 58% | ? | -99*
CCCCc1ccc(NC(=O)CSc2nc(=O)n(CCN(CC)CC)c3c2CCCC3)cc1 | -3% | -4% | 12µM* | 2.1µM* | ? | -23
O=C1C(Cl)=C(NCCc2ccccc2)C(=O)N1CCc1ccccc1 | -3% | 1% | · | ? | 2% | 29
CCCc1nc(NCCO)c(C#N)c2c1CCCC2 | -3% | -3% | 20% | -2% | ? | -8
Cc1ccc(-c2nnn(CC(=O)NC3CCN(Cc4ccccc4)CC3)n2)cc1 | -2% | 7% | ? | 10% | 22µM* | -6
FC(F)(F)c1ccc(C2[C@H]3CN(Cc4ccc(-c5ccccc5)cc4)[C@H](c4ccccc4)C34CC2(c2cccnc2)C4)cc1 (stereo partly specified) | -4% | 0% | 3.3µM* | 0.41µM* | 6% | ?
Cc1ccc(S(=O)(=O)N(C)c2c(C)ccc(S(=O)(=O)N3CCN(C)CC3)c2C)cc1 | -6% | -18% | -28% | ? | 0% | -3
N#C/C(=C\c1cccnc1)C(=O)Nc1ccc(C(=O)O)cc1 | 11% | 2% | 4% | -22% | 12% | 27
SMILES | Sm TGR inh | SARS PLpro yeast | Pf growth 48h | Pf growth 96h | HCV inh | HCMV inh
O=C(Nc1nc(-c2ccccn2)cs1)c1ccc(S(=O)(=O)N2CCCCC2)cc1 | -16% | -3% | 3.3µM* | 2.3µM* | · | ·
COc1ccc(CC(=O)N/N=C/C=C/c2cccc([N+](=O)[O-])c2)cc1OC | -11% | 0% | -7% | ? | -23% | -15
CCOP(=O)(OCC)C(NC(=O)c1cccs1)c1ccccc1 (stereo unspecified) | 20% | 2% | 1% | 10% | -14% | 41
Cc1c(C(=O)N2CCOCC2)oc2ccc(S(=O)(=O)N3CCCC3)cc12 | -11% | 8% | -17% | ? | 7% | 6
CCOC(=O)N1CCN(C(=O)c2nc3ccccc3s2)CC1 | -12% | -3% | 64% | ? | 11% | 37
O=c1c2ccccc2nc(SCc2nnc(-c3ccccc3Br)o2)n1Cc1ccco1 | -32% | -3% | ? | · | 13µM* | -37
CCCCOc1cccc(C(=O)N(Cc2sccc2C)C2CCS(=O)(=O)C2)c1 (stereo unspecified) | 3% | · | · | · | · | -12
COc1ccc(Cn2c(C3CC3)nc3ccc(NC(=O)C4CC4)cc3c2=O)cc1 | -3% | 0% | 233% | -11% | ? | 5
CC(=O)N[C@H]1[C@H](O[C@@H]2c3ccc(c(Cl)c3)Oc3cc4cc(c3O[C@@H]3O[C@H](CO)[C@@H](O)[C@H](O)C3C)Oc3ccc(cc3Cl)C[C@H]3NC(=O)[C@@H](N)c5ccc(O)c(c5)Oc5cc(O)cc(c5)[C@H](NC3=O)C(=O)N[C@H]4C(=O)N[C@H]3C(=O)N[C@@H]2C(=O)N[C@@H](C(=O)O)c2cc(O)cc(O[C@H]4O[C@H](CO)[C@@H](O)C(O)[C@@H]4O)c2-c2cc3ccc2O)O[C@H](CO)[C@@H](O)[C@@H]1O (stereo partly specified) | · | · | -5%[12.8 µM] | ? | · | ·
O=c1oc2ccccc2c(NC2CCCCC2)c1NS(=O)(=O)c1ccc(Br)cc1 | 5% | 0% | 13% | 10µM* | -4% | ·
O=C(O)Cn1c(SCCOc2ccccc2)nc2ccccc21 | 2% | · | 13% | 8.3µM* | 3% | 8
CC(C)C(=O)Nc1nnc(CSCc2ccccc2F)s1 | -2% | -3% | · | -3% | -16% | 50
COc1cc(C=C2C(=O)OC(c3ccccc3)OC2=O)cc(Br)c1O (stereo unspecified) | -33% | 1% | 17% | ? | 15% | 3
Cc1cccc(Oc2ccccc2NC(=O)CN2C(=O)NC3(CCCC3)C2=O)c1 | 5% | -1% | ? | 26% | ? | -10
COc1cccc(-c2sc3ccc(OC)cc3c2-c2cnc(N3CCOCC3)nc2)c1 | · | · | · | · | · | 38
O=C(c1ccc(S(=O)(=O)N2CCCCCC2)cc1)N1CCC(CN2C(=O)c3cccc4cccc(c34)C2=O)CC1 | -8% | 1% | ? | -38% | 10µM* | -26
C=CCNC(=S)Nc1ccc(C)cc1[N+](=O)[O-] | 40µM* | -2% | 20% | ? | 8% | -23
O=C1CC[C@@H](C(=O)O)N1 | -4% | · | ? | 13µM*! | 11% | 10
CC(=O)Nc1ccc(S(=O)(=O)Nc2ccc3nc(C)sc3c2)cc1 | · | -13% | · | · | ? | -76*
N#Cc1ccc(N)cc1OCCCN1CCCCC1 | · | · | · | · | -10% | -15
O=C(c1ccccc1)N1CCN(S(=O)(=O)c2ccccc2)CC1 | 7% | -3% | ? | 30% | 23% | 1
C=CCN(C(=O)CSc1nc2c(sc3ccccc32)c(=O)n1CCN(CC)CC)c1ccccc1 | 1% | -1% | ? | 0% | -50% | -67*
